# Compound activity (PubChem)
# Only some compounds are listed: those with a hit (about 8% of all), similar ones and a draw of the others.
# Marburg entry inh: Marburg virus entry inhibition. Marburg virus pseudotyped entry inhibition, cell reporter. Potency, µM (series often up to 37.8 µM), without a hit: at the highest dose activity change, negative = inhibition, actives largely listed as inhibitors. 300,000 tested, 1.8% active. AID 540276; calls by dose curve; tested in HEK293 cells; note: potency is the fitted concentration of half-maximal effect; % is set by controls: 0 for no effect and ±100 for the full control effect
# FMDV inh: foot and mouth disease virus antiviral activity. FMDV antiviral cell-based qHTS. 410,000 tested, 1.2% active. Potency, µM (top dose mostly 57.9 µM), inactives show at the top dose activity change, negative = inhibition, usual class: inhibitors; calls by dose curve; tested in HEK293T cells; note: read-out not given here; potency is the fitted concentration of half-maximal effect; % is set by controls: 0 for no effect and ±100 for the full control effect; nearly all actives have a fitted effect of over 45% in size
# LASV entry inh: inhibitors of Lassa virus binding or cell entry; Lassa virus pseudotype entry inhibition, cell reporter; Potency, µM (series often up to 37.9 µM), for inactives: at the top dose activity change, negative = inhibition, usual class: inhibitors; 300,000 tested, 1.2% active; calls by dose curve; tested in HEK293 cells; note: potency is the fitted concentration of half-maximal effect; % is set by controls: 0 for no effect and ±100 for the full control effect; nearly all actives have a fitted effect of over 50% in size
# SARS PLpro yeast: SARS-CoV PLP inhibition in yeast | S. cerevisiae expressing SARS-CoV PLpro, growth rescue | Potency, µM (titrated, usually from 32.9 µM), for inactives: at the top dose activity, positive = growth rescue, usual class: activators | 330,000 tested, 0.19% active; calls by dose curve; note: potency is the fitted concentration of half-maximal effect; 0% is about no effect; nearly all actives have a fitted effect of over 55% in size
# HCV inhibitor: inhibitors of hepatitis C virus infection; Huh7.5.1 HCVcc-Cre infection, luciferase reporter, 44 h; Potency, µM (titrated, usually from 41.8 µM), for the others: at the top dose activity change, negative = inhibition, hits mostly inhibitors; 340,000 tested, 3.4% active; AID 651820; active = well fitted inhibition curve with a large enough effect; inconclusive = small, poorly fitted or top-dose-only effect, or another doubt; inactive = no such curve, though single readings can be large or run the other way; note: potency is the fitted concentration of half-maximal effect; % is set by controls: 0 for no effect and ±100 for the full control effect
#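 1,000 cells/well; 4 h culture; + compound; + HCVcc-Cre (~0.5 moi); 44 h; luciferase substrate, RT 15 min; read 15 sec.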
# HCMV antiviral: human cytomegalovirus inhibition; HFF cells, HCMV-luciferase reporter, 72 h; stronger effect = lower value; activity change, negative = inhibition, % at 57.5 µM; 410,000 tested, 4.5% active; AID 1259415; in the data active = activity change below about -60%; inconclusive = no clear call, values can overlap the other calls; inactive = above about -39%; note: % is set by controls: 0 for no effect and ±100 for the full control effect
#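 Two compound doses tested in HFFs infected with HCMV-luciferase, MOI 1 PFU/cell, 72 h at 37C. Lysate luminescence read with OneGlo; data normalized against buffer-only and 10uM Salinomycin inhibitor controls.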
# * hit, by the source's call; ? = inconclusive; / = not tested or not shown; [ ] = remark or other dose.
SMILES,Marburg entry inh,FMDV inh,LASV entry inh,SARS PLpro yeast,HCV inhibitor,HCMV antiviral
Cc1ccc2[nH]c(C(F)(F)F)cc(=O)c2c1,?,-19.1%,?,-2.1%,9.4%,-73.0*
Cc1cccc(C)c1NS(=O)(=O)c1cc2c3c(c1)CCN3C(=O)CC2,-24.0%,-5.1%,7.8%,2.4%,1.8%,-25.1
O=c1cc(CN2CCN(c3ccc(F)cc3)CC2)c2cc3c(cc2o1)CCCC3,?,-12.4%,-3.4%,-4.0%,15.7%,-62.1*
Cn1c(=O)c2c(nc(NCc3ccccc3)n2Cc2ccc(F)cc2)n(C)c1=O,/,/,/,-0.8%,-4.0%,/
COc1cccc(N2CCN(C(=O)c3cccn3-c3nnc(N4CCCC4)s3)CC2)c1,/,-2.5%,10.2%[46.1 µM],/,/,0.0
Cc1ccc(C)c2c1[nH]c1ccccc12,7.0%,-1.0%,-4.9%,-3.8%,7.94µM*,22.3
CC(C)(C)c1ccc(OCC(=O)NCC2(N3CCOCC3)CCCCC2)cc1,?,?,?,/,/,-72.7*
CCc1ccc(CN2C(=O)c3ccccc3C2C(=O)NCCc2ccc(OC)c(OC)c2)cc1 (centres undefined),/,6.8%,-8.6%[46.1 µM],/,/,-31.1
C=C1CCC[C@]2(C)C[C@H]3OC(=O)C(CNCC(OC)OC)[C@H]3CC12 (some centres undefined),3.8%[46.1 µM],-12.3%,19.6%[46.1 µM],-1.3%,3.5%,-30.2
COC(=O)C1=C(c2ccc(OC(F)(F)F)cc2)C[C@@H]2CC[C@H]1N2C(=O)NCc1ccc(F)cc1,/,0.0%,/,-0.4%,?,-20.5
CCC(=O)n1nc(NCc2ccccc2OC)nc1NCc1ccccc1OC,?,?,?,-9.6%,11.2µM*,-0.3
CCCCN(C(=O)c1ccc2c(c1)NC(=O)CS2)c1ccccc1,/,-19.1%,/,-0.6%,?,-100.3*
C/C(=N\NC(=O)c1ccc(F)cc1)c1ccc(N2CCOCC2)cc1,?,-8.6%,4.2%[46.1 µM],0.5%,-3.6%,-16.9
COC(=O)N1CCC2(CC1)CN(C(=O)Nc1ccc(OC)cc1)C2,/,-0.4%,/,/,/,/
COc1ccc(-c2nnc(Nc3nc4c(OC)cccc4s3)o2)cc1,0.3%,15.7%,-9.3%,-6.6%,?,2.3
COc1ccc(-n2nnnc2C(CCc2ccccc2)N2CCC(n3c(=O)[nH]c4ccccc43)CC2)cc1 (centres undefined),/,28.2µM*,/,/,/,-94.8*
Cc1cc(C)c(NC(=O)COc2nc3ccccc3nc2C)c(C)c1,-11.7%,-27.2%,18.0%,18.0%,11.2µM*,?
CCOC(=O)c1ccc(NC(=S)N(CCCN2CCCC(C)C2)Cc2ccco2)cc1 (centres undefined),?,16.3%,?,-6.5%,10µM*,-29.3
C=C1C(=O)O[C@H]2[C@H]1[C@@H](O)CC(=C)[C@@H]1CC(=O)[C@@H](C)[C@H]21,?,22.4µM*,?,0.0%,?,/
CCc1ccc(S(=O)(=O)c2nnn3c2nc(NC2CCCCCC2)c2sccc23)cc1,/,-22.8%,29.7%[46.1 µM],/,/,-5.0
Cn1cc(CNCc2cnc3ccccn23)c(-c2ccc(Oc3ccccc3)cc2)n1,?,-11.4%,?,-0.1%,?,?
COc1ccc(/C=C/C(=O)C(C)(C)C)cc1OC,/,-4.5%,/,-1.1%,0.6%,?
COCCNC(=O)Cc1c(C)c2c(cc(C)c3c(C)coc32)oc1=O,/,6.3%,/,0.0%,3.4%,11.7
CC(=O)/C(=N\Nc1ccccc1)Sc1cccc2cccnc12,-12.7%,-22.0%,1.2%,-0.1%,?,9.8
CC1CCc2c(sc(NC(=O)c3ccco3)c2C(=O)O)C1 (centres undefined),3.55µM*,-0.7%,?,-18.5%,?,43.0
SMILES,Marburg entry inh,FMDV inh,LASV entry inh,SARS PLpro yeast,HCV inhibitor,HCMV antiviral
CC(C)N1C(=O)/C(=C/C=C/c2ccco2)C(=O)N(Cc2ccco2)C1=O,3.98µM*,17.8µM*,?,0.5%,?,-38.2
Cc1cc(C)n(-c2nc3ccccc3nc2N2CCN(C(=O)c3ccc(F)cc3)CC2)n1,2.1%,-2.6%,?,2.0%,-0.6%,-79.5*
COc1ccc(NC(=O)CCS(=O)(=O)c2nc(-c3cccs3)cc(C(F)(F)F)n2)cc1OC,?,22.4µM*,?,/,/,-101.1*
CCc1ccc(C2CC(=O)Nc3cc4c(cc32)OCO4)cc1 (centres undefined),6.6%[46.1 µM],-26.3%,-25.7%[46.1 µM],/,/,-16.2
CCN(CC)c1ccc(C(=C2C=CC(=[N+](CC)CC)C=C2)c2ccccc2)cc1,?,3.55µM*,0.562µM*,/,?,-100.0*
CCn1c(N)c(C(=O)NCCOC)sc1=S,0.4%,-4.8%,-10.3%,6.6%,11.3%,30.9
Cc1ccc(NC(=O)C(=O)NCC(c2cccnc2)N2CCc3ccccc3C2)cc1 (centres undefined),/,?,9.2%[46.1 µM],/,/,-5.3
CCCNc1nc2c(c(=O)n(C)c(=O)n2C)n1CC(O)COc1ccccc1 (centres undefined),1.7%[46.1 µM],?,3.2%[46.1 µM],/,/,0.1
COc1ccccc1C(C)Nc1ccc(S(=O)(=O)N2CCN(C)CC2)cc1[N+](=O)[O-] (centres undefined),/,-13.1%,/,-8.4%,11.2µM*,-9.5
Nc1cc(Cl)c2nonc2c1[N+](=O)[O-],?,8.91µM*,?,6.1%,4.47µM*,-94.6*
Cc1cc(NCCc2c[nH]c3ccccc23)ccc1Nc1cccnc1,/,/,/,/,/,-86.7*
Cc1cc2nc(CN(Cc3ccccc3)Cc3nc4cc(C)c(C)cc4[nH]3)[nH]c2cc1C,/,/,/,/,/,-11.8
CCn1c2ccccc2c2cc(/C=N/n3cn[nH]c3=S)ccc21,10.3µM*,-2.6%,4.6%,-17.4%,11.2µM*,-31.2
O=C(Cc1ccccc1)Nc1ccc(NC(=O)c2ccccc2)nc1,?,92.4%,4.9%,0.9%,-25.0%,-17.2
C=Cc1ccc(CSc2nc(-c3ccccc3Cl)nc3c2Cc2c(CO)cnc(C)c2O3)cc1,/,-29.8%,-7.7%[46.1 µM],/,/,11.0
COc1ccc(OC)c(/C=C2\NC(=O)NC2=O)c1,/,-18.8%,/,0.2%,1.7%,-81.0*
Cc1c(Cl)cccc1NC(=S)NC(=O)c1cncc(Br)c1,-5.1%[46.1 µM],-8.5%,3.16µM*,/,6.4%,-65.4*
CCC(C)NC(=O)C1CCN(S(=O)(=O)c2ccc3c(ccn3CC)c2)CC1 (centres undefined),/,0.0%,17.9%[46.1 µM],/,/,8.0
Cc1ccc([C@H]2/C(=C(\O)c3cnn(-c4ccccc4)c3C)C(=O)C(=O)N2CCN2CCOCC2)o1,9.9%,/,/,/,/,/
CC(Oc1ccc(Cl)cc1Cl)C(=O)N(C)c1ccccc1 (centres undefined),/,1.5%,/,-1.0%,0.1%,-67.2*
